Test [1] can be described thus: inhibitors of TNFa-induced NFkB p65 translocation, primary screen, imaging, HUVEC, MLSMR starter and 10KST1 sets (AID 438).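 Also: compound added about 3h40 before a 20 min TNFalpha stimulation.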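 As to inhibition: signal is the nuclear over cytoplasmic p65 intensity ratio per well.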 Particulars: HUVEC TNFa-induced p65 nuclear translocation; cell count: measured here: nuclei count (cytotoxicity indicator), at 2.08 µM; inhibition: at 2 µM, stronger effect = higher value, 0% TNFa-plus-vehicle, 100% no-TNFa wells.
A short description of test [2]: inhibitors of mutant huntingtin aggregation, primary screen, imaging, exon1htt(103Q)mCFP cells, high-content imaging (AID 483;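 active = visual image review flags a hit and inhibition of aggregation exceeds 20%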;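 also: compound exposure lasted 3 days before fixation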;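 as to nuclei count: percent of the per-plate median nuclei count of sample wells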). Particulars: exon1htt(103Q)mCFP cell line, aggregate imaging, at 2 µM; inhibition of aggregation: stronger effect = higher value; nuclei count: measured here: cell count, toxicity.
A short description of test [3]: inhibitors of E-selectin induction by TNFa, primary screen, imaging, HUVEC, immunofluorescence, MLSMR starter and 10KST1 sets (AID 487;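 active = visually confirmed hit in the image check and inhibition above 20%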;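 as to inhibition: signal is fraction of cell area covered by stained E-selectin grains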;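 as to nuclei count: 100% = median nuclei count of all wells on the same plate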). Particulars: HUVEC TNFalpha-induced E-selectin immunofluorescence imaging, at 2 µM; inhibition: stronger effect = higher value; nuclei count: measured here: cell number, toxicity.
For test [4], the target named is Voltage-gated potassium channel subunit beta-2 (Rattus norvegicus) (UniProt P62483). The experiment in a line: KvBeta enzyme negative modulators, primary screen, biochemical, NADPH fluorescence (AID 622;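 active = fluorescence slope higher than the sample average by over 3 SD, cut at about -0.22 in these data, passing the limit was not always enough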;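 also: slope of raw intensity against log time taken from 70 to 1610 s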). Particulars: recombinant KvBeta, 4-cyanobenzaldehyde reduction, at 10 µM, stronger effect = higher value.
Test [5] shares this target. Put plainly: KvBeta positive modulators, primary screen, biochemical, NADPH fluorescence (AID 623;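 active = NADPH fluorescence slope more negative than the mean of all samples by about 3 SD, 99.7% confidence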;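 also: fluorescence intensity change per second fitted from 20 to 320 s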). Particulars: Recombinant KvBeta, NADPH fluorescence decrease slope, 10 min; at 10 µM; stronger effect = lower value.
Test [6] concerns the target Alpha-2C adrenergic receptor (Homo sapiens) (UniProt P18825). Put plainly: modulators of alpha2C/GIRK thallium flux, primary screen, cell-based, HEK293 alpha2C/GIRK1/2 (AID 624;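 active = fluorescence slope after compound addition differing from the mean of all screened samples at 99.7% confidence, in either direction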;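 also: slope of fluorescence ratio to pre-addition baseline per second over 15 to 24 s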). Particulars: thallium flux BTC fluorescence, at 10 µM, actives lie on both sides.
Test [7] in a line: inhibitors of Sendai virus-induced IRF3 signaling, primary screen, TLR/RLR signaling modifier project, cell-based, Sendai virus stimulus, luciferase, 10K MLSCN set (AID 602276;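 active = inhibition at or above 50% at 10 µM; inactive = inhibition below 50%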;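 also: firefly luciferase from ISG56 promoter only with Renilla not read in this screen; 0% = Sendai virus plus DMSO and 100% = medium plus DMSO without virus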). Particulars: HEK293 RL24 IRF3 luciferase reporter, at 10 µM, stronger effect = higher value. (In general: Reporter assays use an easily measured gene product as a stand-in for the process of interest.)
Test [8] can be described thus: inhibitors of poly I:C-induced TLR3 signaling, primary screen, cell-based, poly I:C stimulus, luciferase, 10K MLSCN set (AID 602277;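 active = inhibition of the reporter signal at or above 50%; inactive = inhibition below 50%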). Particulars: HEK293-TLR3 RL24 IRF3 luciferase reporter, at 10 µM, stronger effect = higher value.

Results on 13 molecules are retold here after PubChem BioAssay.

Activity calls are given as the source filed them.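 The calls were made as follows, unless noted: active = inhibition above 20% together with a positive visual image hit; inconclusive = visual image hit but inhibition not above 20%; inactive = no visual image hit.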

Voltage-gated potassium channel subunit beta-2 (Rattus norvegicus), sequence (P62483 whole entry, looked up): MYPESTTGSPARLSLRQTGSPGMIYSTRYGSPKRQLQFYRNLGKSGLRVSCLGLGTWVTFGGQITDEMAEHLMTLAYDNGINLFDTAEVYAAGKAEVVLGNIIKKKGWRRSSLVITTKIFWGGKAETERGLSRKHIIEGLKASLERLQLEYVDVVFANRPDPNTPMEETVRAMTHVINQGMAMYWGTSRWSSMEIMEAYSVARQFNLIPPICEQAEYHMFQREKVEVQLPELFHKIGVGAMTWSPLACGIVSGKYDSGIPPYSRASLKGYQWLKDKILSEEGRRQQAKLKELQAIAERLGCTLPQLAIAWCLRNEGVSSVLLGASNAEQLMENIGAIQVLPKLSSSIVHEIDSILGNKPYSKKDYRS
Alpha-2C adrenergic receptor (Homo sapiens), sequence (P18825 whole entry, looked up): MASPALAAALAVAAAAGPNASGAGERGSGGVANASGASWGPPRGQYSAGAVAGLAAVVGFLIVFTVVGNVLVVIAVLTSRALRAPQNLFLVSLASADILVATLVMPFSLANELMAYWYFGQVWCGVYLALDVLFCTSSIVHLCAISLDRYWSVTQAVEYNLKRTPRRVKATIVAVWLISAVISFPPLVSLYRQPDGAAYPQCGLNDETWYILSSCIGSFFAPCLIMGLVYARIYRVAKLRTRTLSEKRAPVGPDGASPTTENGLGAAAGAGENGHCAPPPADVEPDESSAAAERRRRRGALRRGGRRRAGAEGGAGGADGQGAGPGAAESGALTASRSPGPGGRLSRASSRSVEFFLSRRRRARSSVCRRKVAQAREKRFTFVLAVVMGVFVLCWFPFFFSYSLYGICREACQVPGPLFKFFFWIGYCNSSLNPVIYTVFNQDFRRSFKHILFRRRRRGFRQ

In general, inhibition refers to the drop in the measured response relative to a control, in per cent. Regarding `Cc1csc(NC(=O)CSc2nnc(Cc3cccn3C)n2-c2ccc(F)cc2)n1`, the cell count in test [1] turned out to be 688. Besides, the inhibition in test [1] is -3.4% (inactive); in test [3], -48.6% (inactive); in test [7], -11.3% (inactive); in test [8], 8.94% (inactive). The inhibition of aggregation in test [2] is 12.8% (inactive). Besides, the figures for the nuclei count in test [2] and in test [3] were 74% and 105%, respectively. The fluorescence slope in test [4] was -0.57 (inactive). The NADPH fluorescence slope in test [5] was 2e-05 (inactive). Moreover, the slope in test [6] is 0.00588 (inactive).
Consider `Cc1noc(C)c1COC(=O)c1ccccc1Oc1ccccc1`, for which, in test [1], the cell count is 583. For the same molecule, the inhibition was -25.6% (inactive) in test [1], -22.7% (inactive) in test [3], 4.67% (inactive) in test [7] and 22.4% (inactive) in test [8]. The inhibition of aggregation in test [2] was -12% (inactive). Besides, the nuclei count in test [2] was found to be 106%; in test [3], 146%. The fluorescence slope in test [4] was -0.627 (inactive). The NADPH fluorescence slope in test [5] is -3.8e-07 (inactive). In addition, the slope in test [6] is 0.00533 (inactive).
With `CCOC(=O)c1sc2nc(N3CCCC3)c3c(c2c1N)CC(C)(C)OC3`, the cell count in test [1] was 410. For the same molecule, the inhibition was 2.7% (inactive) in test [1], -22.4% (inactive) in test [3], -5.95% (inactive) in test [7] and 2.54% (inactive) in test [8]. Moreover, the inhibition of aggregation in test [2] is -0.3% (inactive). The results for the nuclei count in test [2] and in test [3] were 105% and 103%, respectively. The fluorescence slope in test [4] is -0.302 (inactive). Further, in test [5], the NADPH fluorescence slope is -1.6e-05 (inactive). Moreover, the slope in test [6] was 0.0041 (inactive).
On to `CSc1ccccc1NC(=O)c1cnc2n(c1=O)CCS2`, for which the cell count in test [1] was 695. Besides, the inhibition in test [1] was -9.6% (inactive); in test [3], -2.6% (inactive); in test [7] it was 5.22% (inactive); in test [8], -12.4% (inactive). The inhibition of aggregation in test [2] is -2.5% (inactive). Besides, the nuclei count in test [2] was 111%; in test [3], 112%. Also, the fluorescence slope in test [4] was -0.401 (inactive). In test [5], the NADPH fluorescence slope was 1e-05 (inactive). Moreover, the slope in test [6] was 0.00535 (inactive).
For `CC(C)c1ncc(C(O)c2cccc3ccccc23)n1C` (stereo not drawn), in test [1], the cell count came out at 640. The inhibition in test [1] was -10.5% (inactive); in test [3] it was -10.8% (inactive); in test [7], -12.7% (inactive); in test [8], -7.56% (inactive). Moreover, the inhibition of aggregation in test [2] is 11.4% (inactive). The nuclei count in test [2] came out at 75.8%; in test [3], 123%. For the same molecule, the fluorescence slope in test [4] is -0.494 (inactive). Moreover, in test [5], the NADPH fluorescence slope is -6.2e-05 (inactive). Further, the slope in test [6] was 0.00406 (inactive).
As for `COCCn1nnnc1C(c1cccs1)N1CCN(c2cc(C)ccc2C)CC1` (stereo not drawn), the cell count in test [1] was 203. Also, the inhibition in test [1] is 11.4% (inactive); in test [3], -2.6% (inactive); in test [7] it was 11.1% (inactive); in test [8], 16.2% (inactive). Moreover, the inhibition of aggregation in test [2] is -9% (inactive). In addition, the nuclei count stood at 84.8% in test [2] and 96.9% in test [3]. In addition, in test [4], the fluorescence slope was -0.618 (inactive). Besides, in test [5], the NADPH fluorescence slope is 2e-05 (inactive). Besides, the slope in test [6] is 0.00567 (inactive).
With `O=C(Cc1ccccc1)Nc1ccc(CN2CCOCC2)cc1`, in test [1], the cell count is 451. For the same molecule, the inhibition in test [1] was -5.4% (inactive); in test [3] it was -2.9% (inactive); in test [7], -34% (inactive); in test [8], -71.3% (inactive). The inhibition of aggregation in test [2] is -17.1% (inactive). For the same molecule, the nuclei count in test [2] worked out at 104%; in test [3] it was 107%. Also, the fluorescence slope in test [4] is -0.418 (inactive). Also, the NADPH fluorescence slope in test [5] was -3.3e-05 (inactive). Further, the slope in test [6] is 0.00462 (inactive).
`Cn1c(=O)c2c(ncn2CC(=O)OCC(=O)NC2CCCc3ccccc32)n(C)c1=O` (stereo not drawn): in test [1], the cell count stood at 392. In addition, the inhibition in test [1] was 2.7% (inactive); in test [3], -85.1% (inactive); in test [7] it was 2.45% (inactive); in test [8], 22.5% (inactive). The inhibition of aggregation in test [2] is 23.7% (inactive). Besides, the nuclei count came out at 64.6% in test [2] and 112% in test [3]. In test [4], the fluorescence slope was -0.616 (inactive). Further, the NADPH fluorescence slope in test [5] is 2.2e-06 (inactive). The slope in test [6] was 0.00842 (inactive).
Regarding `COc1ccc(C2C(C(=O)c3sc(C)nc3C)=C(O)C(=O)N2CCN(C)C)cc1OC` (stereo not drawn), the cell count in test [1] was found to be 539. In addition, the inhibition was 13.4% (inactive) in test [1], 10.8% (inactive) in test [3], -1.16% (inactive) in test [7] and 4.66% (inactive) in test [8]. Moreover, in test [2], the inhibition of aggregation was -5.5% (inactive). Moreover, the nuclei count in test [2] stood at 96.8%; in test [3], 103%. For the same molecule, the fluorescence slope in test [4] was -0.6 (inactive). Moreover, the NADPH fluorescence slope in test [5] is -7.9e-05 (inactive). Moreover, in test [6], the slope is 0.0037 (inactive).
As for `CC1(C)NC(=O)N(CC(O)CN2CCCC2)C1=O` (stereo not drawn), the cell count in test [1] is 317. The inhibition was -4.8% (inactive) in test [1], -48.6% (inactive) in test [3], 6.37% (inactive) in test [7] and -4.68% (inactive) in test [8]. For the same molecule, the inhibition of aggregation in test [2] is 4.1% (inactive). Besides, the nuclei count in test [2] amounted to 85.6%; in test [3] it was 72.8%. Besides, the fluorescence slope in test [4] was -0.543 (inactive). Also, the NADPH fluorescence slope in test [5] was 4.5e-05 (inactive). The slope in test [6] was 0.00702 (inactive).
Consider `COC(=O)c1ccccc1NC(=O)CC(NCc1ccccc1)C(=O)O` (stereo not drawn), for which, in test [1], the cell count was 619. In addition, the inhibition in test [1] is -5% (inactive); in test [3], -21.4% (inactive); in test [7], -10.8% (inactive); in test [8] it was 16.2% (inactive). In test [2], the inhibition of aggregation was -34.3% (inactive). The results for the nuclei count in test [2] and in test [3] were 124% and 116%, respectively. Also, the fluorescence slope in test [4] is -0.418 (inactive). Moreover, the NADPH fluorescence slope in test [5] was -8.7e-06 (inactive). In test [6], the slope was 0.00289 (inactive).
Regarding `CC(C)OC(=O)CCCCCN1C(=O)CSC1=S`, the cell count in test [1] stood at 448. For the same molecule, the inhibition is -9.2% (inactive) in test [1], -93.7% (inactive) in test [3], 1.67% (inactive) in test [7] and -4.31% (inactive) in test [8]. The inhibition of aggregation in test [2] was -5.3% (inactive). Also, the nuclei count in test [2] is 80.5%; in test [3], 114%. Further, in test [4], the fluorescence slope was -0.539 (inactive). The NADPH fluorescence slope in test [5] is -1.3e-05 (inactive). The slope in test [6] was 0.00459 (inactive).
For the molecule `COC(=O)C1(C#N)C(c2ccccc2)C1(C(=O)OC)C(=O)OC` (stereo not drawn), in test [1], the cell count came out at 450. The inhibition in test [1] was 2.6% (inactive); in test [3] it was -21.2% (inactive); in test [7], 13.2% (inactive); in test [8], 26.1% (inactive). The inhibition of aggregation in test [2] is -8.3% (inactive). Also, the nuclei count in test [2] is 103%; in test [3], 118%. In addition, the fluorescence slope in test [4] was -0.522 (inactive). The NADPH fluorescence slope in test [5] is -2.1e-05 (inactive). Also, in test [6], the slope is 0.00516 (inactive).
